# Bioassay records from PubChem BioAssay.
# SENP8 block-1: inhibitors of human SENP8 protease; Q96LD8; purified SENP8, Z-RLRGG-aminoluciferin cleavage, luminescence; inhibition, % at 10 µM; actives 1.2% (n = 330,000); AID 2540; in the data active means inhibition above about 50%
# Target sequence (Q96LD8 whole entry, looked up): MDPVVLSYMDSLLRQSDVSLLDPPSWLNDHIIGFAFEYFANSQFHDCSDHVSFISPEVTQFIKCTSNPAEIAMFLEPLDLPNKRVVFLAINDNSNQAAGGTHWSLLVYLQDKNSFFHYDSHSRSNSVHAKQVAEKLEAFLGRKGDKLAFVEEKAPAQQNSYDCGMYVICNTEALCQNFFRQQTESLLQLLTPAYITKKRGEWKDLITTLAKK
# SENP6 inh: blocks the human protease SENP6; Q9GZR1; Recombinant SENP6 catalytic domain, aminoluciferin luminescence; inhibition, % at 10 µM; actives 1.8% (n = 330,000);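 active means inhibition above about 50% at the single tested dose, limit read from the data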
# SENP7 inh: SENP7 protease inhibition. recombinant SENP7, Z-RLRGG-aminoluciferin luminescence, 40 min. Q9BQF6. inhibition, % at 5 µM. actives 1.5% (n = 330,000);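 active means inhibition above about 50% at the single test dose, limit read from the data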
# Target sequence (Q9BQF6 706-1050 limits assumed): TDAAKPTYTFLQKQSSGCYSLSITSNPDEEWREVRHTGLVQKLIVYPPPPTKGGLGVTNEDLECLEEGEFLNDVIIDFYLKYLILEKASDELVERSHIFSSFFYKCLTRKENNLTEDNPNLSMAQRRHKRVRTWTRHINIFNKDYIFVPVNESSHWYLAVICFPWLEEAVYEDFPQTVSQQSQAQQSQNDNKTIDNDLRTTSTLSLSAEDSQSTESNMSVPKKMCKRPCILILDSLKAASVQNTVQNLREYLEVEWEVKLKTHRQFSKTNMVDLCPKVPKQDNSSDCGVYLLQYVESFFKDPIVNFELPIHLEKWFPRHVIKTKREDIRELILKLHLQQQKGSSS
# TRAIL sens C8: sensitizes caspase-8 expressing cells to TRAIL; NB7+C8 cells + TRAIL, ATPlite viability luminescence; inhibition (viability loss, TRAIL sensitization), % at 10 µM; actives 1% (n = 360,000); AID 624354;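 active means compounds causing at least 50% loss of cell viability in the single-dose screen, relative to plate controls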
# PPC-1+TRAIL kill: kills PPC-1 cancer cells in the presence of TRAIL | PPC-1 cells + TRAIL, ATPLite viability luminescence | actives 0.41% (n = 220,000) | cell killing (% activity), % at 4 µM or 5 µM;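 active means cell killing above 50% in the first pass at 4 µM, then a duplicate retest at 5 µM averaging 50% or more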
# SENP8 block-2: blocks human SENP8 cleavage of Nedd8 substrate. Q96LD8. recombinant SENP8, Nedd8 substrate fluorescence. inhibition, % at 20 µM. actives 0.64% (n = 360,000); in the data active means inhibition mostly above about 40%, no sharp cut-off; inactive means mostly below about 27%
# SENP8 confirm: confirmation of human SENP8 protease inhibitors; Recombinant SENP8, Z-RLRGG-aminoluciferin luminescence, 60 min; actives 40% (n = 6,200); inhibition, % at 12.5 µM; shares compounds with SENP7 inh;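 active means mean inhibition across replicates above about 50%, limit read from the data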
# SENP6 conf: confirmation of human SENP6 protease inhibitors; recombinant SENP6, Z-RLRGG-aminoluciferin luminescence; shares compounds with SENP7 inh; actives 58% (n = 6,200); inhibition, % at 12.5 µM
# SENP7 confirm: human SENP7 inhibition, confirmed; shares compounds with SENP7 inh; recombinant SENP7, Z-RLRGG-aminoluciferin luminescence, 40 min; inhibition, % at 12.5 µM; actives 69% (n = 6,200); AID 488917
# Casp3 select: selectivity test for SENP inhibitors: human caspase-3 inhibition. shares compounds with SENP7 inh. purified caspase-3, Z-DEVD-aminoluciferin luminescence, 60 min. inhibition, % at 12.5 µM. actives 60% (n = 6,200);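 active means mean inhibition above about 50%, limit read from the data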
# SENP luc ctr: luminescence interference (SENP counter-screen); shares compounds with SENP7 inh; Pre-incubated SENP8/Z-RLRGG-aminoluciferin, luciferase luminescence interference; inhibition, % at 12.5 µM; actives 39% (n = 6,200);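 active means mean inhibition above about 50% when retested at one dose, limit read from the data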
# A number is an active result; n = inactive; x = not tested or not shown. This is a sample that favours compounds with a hit; in the whole collection about 3% have one here.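 How the source made its calls, unless noted: active means mean inhibition above about 50% in the one-dose retest (limit read from the data); inactive means the rest.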
SMILES,SENP8 block-1,SENP6 inh,SENP7 inh,TRAIL sens C8,PPC-1+TRAIL kill,SENP8 block-2,SENP8 confirm,SENP6 conf,SENP7 confirm,Casp3 select,SENP luc ctr
CCCCN(CC)c1nc(N)c2c(N)nc(OCC)cc2c1C#N,66,67,n,n,n,n,n,n,n,n,n
O/C(=C\c1ccc2ccccc2n1)c1ccc(O)cc1O,92.8,91.3,92.3,65.7,n,n,95.4,95.8,101.7,92.1,n
CC(=O)Nc1ccc(C(=O)COC(=O)C2CCCCC2)c(F)c1,57,78,58,n,x,n,n,n,80,n,n
Cc1cc(C(=O)Nc2ccc3c(c2)OCCO3)ccc1[N+](=O)[O-],77,84,92,n,x,n,n,57,94,81,n
COc1cc2c(C#N)c(N3CCN(c4ccccc4OC)CC3)nc(N)c2c(N)n1,n,n,n,n,n,n,x,x,x,x,x
O=C(Cc1ccccc1F)Nc1cc(S(=O)(=O)N2CCOCC2)ccc1N1CCCC1,n,n,n,n,x,n,x,x,x,x,x
CCNS(=O)(=O)c1ccc(Br)c(OC)c1,n,n,n,n,n,n,x,x,x,x,x
S=C(Nc1ccccc1)c1ccccn1,54,64,59,n,n,n,n,n,83,59,n
CCCNC(=O)C1(C)CCCN(C(=O)c2ccc3snnc3c2)C1 (stereo not given),x,x,x,n,x,n,x,x,x,x,x
CC(=O)Nc1nnc(S(=O)(=O)N2CCN(c3ccc([N+](=O)[O-])cc3Cl)CC2)s1,n,n,n,n,x,n,x,x,x,x,x
CCOC(=O)C1=C(COC(=O)COc2ccccc2C(C)C)NC(=O)NC1C (stereo not given),n,n,n,n,x,n,x,x,x,x,x
O=C(Nc1ccccc1F)c1ccc2snnc2c1,n,51.2,n,n,x,n,n,n,65.3,71.5,n
CCOC(=O)N1CCN(C(=O)CNC(=O)c2ccc(Br)o2)CC1,n,n,n,n,x,n,x,x,x,x,x
CCC(=O)Nc1ccc2oc(-c3cccc(C)c3)nc2c1,94,99,98,60,n,n,n,98,103,96,75
CC(C)NC(=O)c1cc2n(n1)C(C(F)(F)F)CC(c1ccco1)N2 (stereo not given),n,n,n,n,n,n,x,x,x,x,x
C=CCN(CC=C)C(=S)Nc1ccc2nsnc2c1,n,75,n,n,n,n,n,n,n,n,n
COc1ccccc1C1Nc2cccc3cccc(c23)N1,n,60.5,n,n,n,n,n,n,n,n,n
O=C(Nc1ccccc1)Nc1ccc2snnc2c1,n,61.7,61.7,n,n,n,56.4,53.7,76.6,n,63.3
O=C(Nc1ccc2c(c1)OCCO2)c1ccc(Cl)c(Cl)c1,59,77,67,n,x,n,53,55,93,51,n
COc1ccc(C(=O)NN/C(=N/S(=O)(=O)c2ccc(C)cc2)c2ccccc2)cc1,54.0,87.7,78.3,n,n,n,68.7,64.3,88.3,69.9,72.7
Cc1ccc2nc(-c3ccc(SCC(=O)O)nc3)[nH]c2c1,n,n,n,n,n,n,x,x,x,x,x
C=CCOc1cccn2c(N(C)C(=O)c3ccccc3F)c(CC)nc12,x,x,x,n,x,n,x,x,x,x,x
Cn1c2ccccc2c(=O)c2ccc(C#Cc3ccccn3)cc21,n,n,n,x,x,x,x,x,x,x,x
O=C(Nc1nc2ccccc2s1)c1ccc(OCC2CCCO2)cc1 (stereo not given),53,71,77,67,n,n,n,73,93,62,n
c1ccc(-c2csc(Nc3ccccn3)n2)cc1,94,96,98,n,x,n,n,96,102,82,79
SMILES,SENP8 block-1,SENP6 inh,SENP7 inh,TRAIL sens C8,PPC-1+TRAIL kill,SENP8 block-2,SENP8 confirm,SENP6 conf,SENP7 confirm,Casp3 select,SENP luc ctr
COc1cc(OC)c(C2Nc3cccc4cccc(c34)N2)c(OC)c1,n,58.4,n,n,x,n,n,n,n,n,n
COc1ccc(-c2csc(NC(=O)c3ccco3)n2)cc1,n,56,n,n,n,n,n,n,75,n,n
CC(=O)C[C@@H](O)CC(=O)[C@@H]1OC(=O)[C@@H](C)C/C=C\Cc2ccccc21,n,n,n,n,x,n,x,x,x,x,x
Cc1ccc(-c2csc(Nc3ccccn3)n2)cc1,87,91,89,62,x,n,92,92,98,69,77
O=C1NC(=S)N/C1=C/c1cc2c(cc1[N+](=O)[O-])OCO2,75,64,n,n,x,n,n,63,n,n,n
CC(=O)c1cccc(NC(=O)c2ccc(C)c(S(=O)(=O)N3CCOCC3)c2)c1,n,n,n,n,x,n,x,x,x,x,x
CCCC[n+]1ccn(C2=C([O-])c3ccccc3C(=O)/C2=N\S(=O)(=O)c2ccc(Cl)cc2)c1,n,57,n,n,n,48,n,50,n,n,n
CCOC1=C2CN(S(=O)(=O)c3ccc(C)cc3)C(c3cccc(Cl)c3)CC2NC(c2ccccc2)C1 (stereo not given),x,x,x,n,x,n,x,x,x,x,x
COc1cccc(-c2cc(C(=O)Nc3cccnc3)no2)c1,64.7,55.5,80.2,n,n,n,n,78.0,93.0,83.4,n
COc1ccc2c(c1)C(=O)Cc1ccccc1O2,n,n,n,n,x,n,x,x,x,x,x
Cc1ccc(NC(=C(C#N)C#N)c2ccccc2)cc1,x,x,x,n,x,n,x,x,x,x,x
CC(C)S(=O)(=O)c1csc(NC(=O)Nc2cccc([N+](=O)[O-])c2)c1Cl,n,n,n,n,n,n,x,x,x,x,x
CCN(c1ccc(C(=O)CSc2nnc(C3CC3)n2C2CC2)cc1)S(C)(=O)=O,n,n,n,n,x,n,x,x,x,x,x
CC(OC(=O)Cc1c(F)cccc1Cl)C(=O)NC1CCCCC1C (stereo not given),n,n,n,n,x,n,x,x,x,x,x
COc1cccc(NC(=O)COC(=O)CCCC2=NS(=O)(=O)c3ccccc3N2)c1,n,n,n,n,x,n,x,x,x,x,x
CCCCOc1ccc(/C(O)=C2/C(=O)C(=O)N(Cc3cccnc3)C2c2ccncc2)c(C)c1 (stereo not given),n,n,n,n,n,n,x,x,x,x,x
COc1ccc(-c2nc(-c3ccc(C(=O)O)cc3)no2)cc1,97.3,97.8,94.9,n,x,n,98.2,98.4,101.7,86.1,97.4
O=C(Nc1ccccc1)Nc1nc(-c2ccccc2)cs1,n,n,n,n,n,n,x,x,x,x,x
Cc1cnc(NC(=O)c2cccs2)s1,n,69,57,n,x,n,62,60,86,84,n
CCOC(=O)c1sc(NC(=O)C2CCC2)cc1C,n,n,n,n,n,n,x,x,x,x,x
Cc1ccc(-c2noc(-c3c(C)noc3C)n2)cc1,n,n,n,n,n,n,x,x,x,x,x
